Assay outcomes: PubChem, National Center for Advancing Translational Sciences (NCATS)
Giardia kill: Giardia lamblia killing; Giardia lamblia trophozoite viability; activity change, % at 7.66 µM, hits read low; 0.15% of 340,000 active; in the data active = activity change below about -80%; inconclusive = between about -30% and that limit;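 note: parasites exposed to compound for two days anaerobically before the ATP read; % is set by controls: 0 for no effect and ±100 for the full control effect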
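Luminescent ATP signal served as the viability read-out, measured 15-30 min after adding ATP detection reagent to trophozoites that had been incubated with compounds for 48 hrs at 37 deg C anaerobically at 100 cells/well.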
uPA generation: inhibitors of cell surface uPA generation. AID 540303. Potency, µM (titrated, usually from 38.3 µM), without a hit: top-dose activity change, negative = inhibition, hits mostly inhibitors. 0.31% of 330,000 active. cell surface uPA generation assay, qHTS; active = well fitted inhibition curve with a large enough effect; inconclusive = small, poorly fitted or top-dose-only effect; inactive = no such curve, though single readings can be large or run the other way; tested in mouse RAW 264.7 cells; note: potency is the fitted concentration of half-maximal effect; % is set by controls: 0 for no effect and ±100 for the full control effect; nearly all actives have a fitted effect of over 55% in size
B2AR arrestin: recruits beta-arrestin to the human beta2-adrenergic receptor; Potency, µM (series often up to 46.1 µM), for the others: at the top dose activation, hits mostly activators; P07550; beta-arrestin recruitment to beta2AR, cell-based reporter; AID 492947; 0.02% of 330,000 active;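 note: potency is the fitted concentration of half-maximal effect; 0% = DMSO controls and full agonism = EC100 isoproterenol or metaproterenol; nearly all actives have a fitted effect of over 65% in size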
Target sequence (P07550 whole entry, looked up): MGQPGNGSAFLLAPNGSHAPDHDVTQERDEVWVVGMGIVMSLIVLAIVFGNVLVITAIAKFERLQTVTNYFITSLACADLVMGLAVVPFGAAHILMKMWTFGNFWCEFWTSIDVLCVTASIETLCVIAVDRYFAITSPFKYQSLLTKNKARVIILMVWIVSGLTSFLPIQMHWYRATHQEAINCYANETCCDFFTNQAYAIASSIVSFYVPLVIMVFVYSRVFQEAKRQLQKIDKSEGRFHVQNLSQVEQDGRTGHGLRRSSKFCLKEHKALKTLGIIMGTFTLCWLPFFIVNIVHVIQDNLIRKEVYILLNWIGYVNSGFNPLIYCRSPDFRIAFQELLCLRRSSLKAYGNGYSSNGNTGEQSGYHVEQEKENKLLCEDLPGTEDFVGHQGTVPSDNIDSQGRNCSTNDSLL
p53 reactivation: restores transcriptional activity of mutant p53. H1299 p53-A138V BP100-luciferase reporter, luminescence, 24 h. AID 504706. 0.063% of 320,000 active. Potency, µM (top dose mostly 92.2 µM), without a hit: at the highest dose activity change, positive = activation, usual class: activators; note: potency is the fitted concentration of half-maximal effect; % of control where 0% means no effect; nearly all actives have a fitted effect of over 45% in size
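H1299 (p53-null), stable ts p53-A138V + BP100-Luc; 1000 cells/well, Opti-MEM/10% FBS; cpd 4 pt, 1:5; 24 h, 37 deg C, 5% CO2; detection reagent 10 min RT; luminescence.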
ClpP mod: qHTS Assay for Activators of ClpP; purified B. subtilis ClpP, FRET peptide cleavage, 20 min; 1.9% of 340,000 active; ATP-dependent Clp protease proteolytic subunit (Bacillus subtilis (strain 168)), P80244; AID 651965, 2013; Potency, µM (doses to about 57.5 µM), inactives show at the highest dose activity change, negative = active; active = well fitted falling curve with a large enough effect; inconclusive = small, poorly fitted or top-dose-only effect; inactive = no such curve, though single readings can be large or run the other way; note: potency is the fitted concentration of half-maximal effect; the source files actives as falling curves though it sought activators and does not explain the sign; nearly all actives have a fitted effect of over 65% in size
Target sequence (P80244 whole entry, looked up): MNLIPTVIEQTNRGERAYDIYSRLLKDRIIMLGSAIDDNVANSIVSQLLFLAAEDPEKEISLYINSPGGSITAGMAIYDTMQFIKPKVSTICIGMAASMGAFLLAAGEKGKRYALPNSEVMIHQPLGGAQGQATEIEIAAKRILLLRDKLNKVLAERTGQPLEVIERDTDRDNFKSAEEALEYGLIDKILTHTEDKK
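FRET quenching reversal measured ClpP activation: 10 microg/mL B. subtilis ClpP at pH 8 with the FRET-FV decapeptide, read at 430 nm after 320 nm excitation. The 20-min minus 0-min signal was scaled between DMSO/no-enzyme wells and ADEP (5.8 microM final).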
Mito fusion yeast: mitochondrial division inhibition or fusion activation. S. cerevisiae fusion-defective mutant growth rescue, CellTiterGlo 48 h. Potency, µM (series often up to 46.1 µM), without a hit: at the top dose growth rescue (activation), actives largely listed as activators. 0.23% of 320,000 active; note: potency is the fitted concentration of half-maximal effect; % of control where 0% means no effect; nearly all actives have a fitted effect of over 45% in size
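Temperature-sensitive fusion-defective S. cerevisiae (e.g. fzo1-1, mgm1-5) were grown with compound in YPEG medium (3% ethanol, 3% glycerol) for 48 hours at 37C. Growth rescue was measured as viability by CellTiterGlo luminescence after 10 minutes at ambient.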
An asterisk follows results filed as active; ? = inconclusive; / = not tested or not shown; [ ] = remark or other dose. In the library only some 2.1% were active in any assay of this set; here they are far more common. Unless noted, calls come from the whole dose curve; as a rule, active = well fitted curve in the direction sought with a large enough effect; inconclusive = small, poorly fitted or top-dose-only effect, or another doubt; inactive = no such curve, though single readings can be large; an effect the other way counts as inactive or inconclusive.

SMILES	Giardia kill	uPA generation	B2AR arrestin	p53 reactivation	ClpP mod	Mito fusion yeast
CCCCNC(=O)CN1C(=O)c2c(c3ccccc3n2C)C1c1ccc(OC)cc1 (centres undefined)	/	/	/	/	31.6µM*	/
O=C(NCc1ccccc1)Nc1cccn(Cc2ccccc2)c1=O	-15.2	-2.2%	0.2%	?	25.1µM*	-2.3%
Cc1c(C(=O)NCC2CCCO2)oc2ccc3c(c12)C(=O)CC(C)(C)O3 (centres undefined)	-7.4	-11.8%	0.2%	?	25.1µM*	4.7%
CCCc1c(CC)c(=N)c2ccccc2n1C	1.1	-7.5%	0.1%	-3.5%	28.2µM*	-6.2%
CCCc1cc(=O)n2[nH]c(-c3ccc(C)cc3)cc2n1	-11.1	-7.6%	-0.5%	?	14.1µM*	-1.0%
Nc1nc(-c2cccnc2)nn1S(=O)(=O)c1ccccc1	-1.4	-3.1%	/	/	35.5µM*	/
COc1cccc(C(=O)Nc2ccc3c(cc2=O)[C@@H](NC(C)=O)CCc2cc(OC)c(OC)c(OC)c2-3)c1	-0.9	10µM*	-0.7%	2.2%	-2.6%	-84.7%
COc1ccc(-c2cc(-c3ccccc3)c(C#N)c(SCC(O)CS(=O)(=O)Cc3ccc(Cl)cc3)n2)cc1 (centres undefined)	/	/	/	/	4.2%	/
Cc1oc(-c2cccc(Cl)c2)nc1Cn1c(SCc2ccccc2F)nc2ccncc21	/	/	/	/	8.4%	/
CCOC(=O)c1cnn(-c2nc(-c3ccccc3)cs2)c1C(F)(F)F	11.5	10.1%	-1.0%	-3.6%	31.6µM*	-6.4%
CC(C)(C)c1nnc(NC(=O)NS(=O)(=O)c2ccccc2)s1	20.5	-1.2%	0.2%	-0.5%	20µM*	-3.0%
CC1Cc2ccccc2N1C(=O)CSc1nc2ccc(NC(=O)COc3ccccc3)cc2s1 (centres undefined)	/	/	/	/	-2.7%	/
COC(=O)c1ccc(C2c3[nH]c4ccccc4c3C[C@H]3C(=O)N(C)CC(=O)N23)cc1 (some centres undefined)	11.4	-4.2%	-0.1%	-7.2%	/	9.7%
c1ccc(-c2ccccc2OCCCN2CCOCC2)cc1	-13.6	9.9%	-0.3%	21.9%	-2.7%	20µM*
O=S(=O)(NCC(c1cccs1)S(=O)(=O)c1ccccc1)c1ccccc1 (centres undefined)	/	/	/	/	-1.5%	/
CCOC(=O)c1ccc(NC(=O)C2=C(C)Nc3nc(SCc4ccc(Cl)cc4)nn3C2c2ccc(C)cc2)cc1 (centres undefined)	/	/	/	/	-0.5%	/
COCCNC(=S)N/N=C(\C)c1ccccc1OC	12.0	4.5%	2.5%	17.0%	2.82µM*	-8.2%
Cc1nn(-c2ccc(F)cc2)c2c1cc(C#N)c1nc3ccccc3n12	2.5	-0.4%	0.0%	-7.7%	15.8µM*	-1.2%
COc1ccc(CCNC(=O)c2cc3c(=O)n(C)c4cc(Cl)ccc4c3s2)cc1OC	/	/	/	/	-25.1%	/
CC1=C(C(=O)Nc2ccccc2)C(c2cc(Br)ccc2F)n2ncc(C(=O)Nc3ccccc3)c2N1 (centres undefined)	/	/	/	/	3.8%	/
COc1cc(C(CCN2CCCC2)c2c(OC)cc(OC)c3c2OC(=O)CC3c2ccc(N(C)C)cc2)cc(OC)c1OC (centres undefined)	3.2	/	/	/	/	/
O=C(CSc1nnc(-c2ccco2)n1-c1ccccc1)NCC1CCCO1 (centres undefined)	2.5	4.9%	0.5%	4.2%	31.6µM*	-0.6%
O=C(O)c1ccccc1-c1ccccc1C(=O)Nc1cccc(Br)c1	-26.2	-0.1%	-0.4%	-2.5%	/	1.4%
COc1cccc(OCc2ccc(Cl)cc2)c1C#N	3.5	8.91µM*	0.1%	?	-2.1%	0.8%
COc1ccc2nc(SCC(=O)O)nc(C)c2c1	-6.3	-0.1%	-0.3%	0.5%	28.2µM*	5.6%
SMILES	Giardia kill	uPA generation	B2AR arrestin	p53 reactivation	ClpP mod	Mito fusion yeast
COc1ccc(C(=O)COc2ccccc2C#N)cc1	23.1	-8.0%	-0.1%	31.6µM*	-0.7%	4.2%
COc1cc(NC(=O)COCc2cc(-c3ccc(F)cc3)on2)cc(OC)c1OC	/	/	/	/	-2.1%	/
O=C(O)CSc1nnc(-c2cc3ccccc3o2)n1-c1ccccc1	1.1	0.8%	7.5%	26.5%	22.4µM*	-0.6%
CC(OC(=O)c1cc2c(ccc3ccccc32)oc1=O)c1nc2ccccc2s1 (centres undefined)	-6.7	-4.3%	-0.9%	4.9%	2.82µM*	19.4%
O=C(Nc1ccc(NC(=O)c2ccco2)nc1)c1ccco1	?	-13.3%	0.0%	7.4%	/	1.8%
Cc1nc(NC(=S)NC(=O)COc2ccccc2Cl)ccc1Br	2.8	1.1%	0.5%	-5.7%	28.2µM*	2.1%
CCN(CC)c1ccc(/C=C/c2ccncc2)cc1	/	/	/	/	-1.0%	/
O=C(CN1CCOCC1)NNc1c2ccccc2nc2ccccc12	3.1	1.6%	0.1%	0.1%	/	1.4%
CCCn1c(SCN2C(=O)c3ccccc3C2=O)nc2cc(Cl)ccc2c1=O	9.3	-1.9%	-0.3%	2.6%	25.1µM*	-1.3%
O=c1[nH]cnc2n[nH]nc12	/	/	/	/	-2.4%	/
CN(CC(=O)Nc1ccc(F)cc1)C(=O)CCc1nc2sc3c(c2c(=O)[nH]1)CCCC3	15.3	1.3%	0.2%	2.9%	-1.0%	-1.1%
COc1ccccc1NC(=O)C1=C(C)Nc2c(C(=O)Nc3ccc(F)cc3)cnn2C1c1ccc(Cl)cc1 (centres undefined)	/	/	/	/	28.2µM*	/
Cc1nn(-c2ccc(F)cc2F)c2c1-c1nc(N3CCCC3)ncc1CC2	5.9	3.8%	-0.6%	-8.1%	31.6µM*	5.5%
Cc1nn2c(c1-c1ccccc1)NC1=C(C(=O)CCC1)C2c1ccccc1 (centres undefined)	9.1	/	5.0%	-2.2%	8.91µM*	0.7%
O=c1[nH]cnc2sc(-c3ccccc3)cc12	-1.4	-26.6%	0.2%	22.0%	31.6µM*	12.5%
CC(C)Cc1nc2oc3c(Cl)ncnc3c2c2c1CCC2	-1.4	/	-0.6%	-7.2%	31.6µM*	-8.7%
O=C1C2C3CCCC3=C3CCCC3C2C(=O)N1c1ccccc1Cl (centres undefined)	16.6	/	/	/	/	/
COc1ccc(CCNC(=O)c2cc(-c3ccc(C)c(C)c3)nc3ccccc23)cc1OC	/	/	/	/	6.4%	/
Cc1ncc([N+](=O)[O-])n1Cc1ccccc1	-8.1	-1.2%	-1.3%	2.8%	-0.2%	3.9%
Cc1ncc([N+](=O)[O-])n1CC(=O)Nc1ccc(Cl)cc1	10.7	3.5%	0.3%	-1.9%	/	8.9%
Cc1cc(C)nc(N2CCCC(C(=O)NC3CCCC3)C2)n1 (centres undefined)	8.2	6.8%	0.4%	-10.8%	22.4µM*	6.4%
Cc1ccc(Nc2nc3ccccc3[nH]2)nc1	2.2	1.8%	-0.2%	?	35.5µM*	12.7%
O=C(Cn1c(-c2cccs2)cc2ccccc21)NCCCN1CCN(c2ccc(F)cc2)CC1	/	/	/	/	31.6µM*	/
COCCCNC(=O)C1CCN(c2cc(C)nc3c(-c4ccc(OC)c(OC)c4)c(C)nn23)CC1	/	/	/	/	0.8%	/
